POLK inh – qHTS for Inhibitors of Polymerase Kappa; purified Pol kappa, fluorescent DNA synthesis assay, 10 min; Potency, µM (highest dose often 107 µM), usual class: inhibitors; 400,000 compounds, 0.53% hits; AID 588579, 2011
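10 nM Pol kappa preincubated 15 min at room temperature with compounds, then reaction started with substrate at 50 nM final. Fluorescence read kinetically at 0 and 10 min; buffer-only wells served as negative control.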
Pol iota inh – qHTS for Inhibitors of Polymerase Iota | DNA polymerase iota (Homo sapiens), Q9UNA4 | Pol iota fluorescent replication assay, 10 min | 390,000 compounds, 1% hits | AID 588590, 2011 | Potency, µM (top dose mostly 115 µM), usual class: inhibitors
Target sequence (Q9UNA4 whole entry, looked up): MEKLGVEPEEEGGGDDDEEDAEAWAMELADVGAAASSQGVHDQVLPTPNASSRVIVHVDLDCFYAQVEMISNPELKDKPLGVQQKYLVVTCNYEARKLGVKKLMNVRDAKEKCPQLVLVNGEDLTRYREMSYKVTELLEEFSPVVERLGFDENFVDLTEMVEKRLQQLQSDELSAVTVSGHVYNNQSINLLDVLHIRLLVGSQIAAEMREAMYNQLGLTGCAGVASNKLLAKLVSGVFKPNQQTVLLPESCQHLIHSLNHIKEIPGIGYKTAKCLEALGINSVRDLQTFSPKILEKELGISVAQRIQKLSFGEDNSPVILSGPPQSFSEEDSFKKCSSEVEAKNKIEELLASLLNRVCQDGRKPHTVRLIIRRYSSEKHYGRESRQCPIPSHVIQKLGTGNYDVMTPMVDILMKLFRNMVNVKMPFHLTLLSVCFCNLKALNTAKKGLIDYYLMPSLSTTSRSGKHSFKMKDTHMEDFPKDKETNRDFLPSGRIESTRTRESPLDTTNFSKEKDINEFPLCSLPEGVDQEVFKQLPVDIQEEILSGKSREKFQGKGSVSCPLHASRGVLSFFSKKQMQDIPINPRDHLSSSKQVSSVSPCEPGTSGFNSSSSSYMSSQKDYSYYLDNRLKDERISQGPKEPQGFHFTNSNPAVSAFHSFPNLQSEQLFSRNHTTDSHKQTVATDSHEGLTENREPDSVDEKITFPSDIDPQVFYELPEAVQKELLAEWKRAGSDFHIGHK
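Pol iota at 10 nM preincubated 15 min with compounds at room temperature; reaction started with fluorescent substrate, 50 nM final. Fluorescence read kinetically at 0 and 10 min; buffer-only wells as negative control.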
POLB inh – qHTS Assay for Inhibitors of DNA Polymerase Beta | P06746 | Pol beta primer extension/strand displacement, fluorescence kinetic | Potency, µM (top dose mostly 114 µM), hits mostly inhibitors | 340,000 compounds, 1.3% hits | AID 485314, 2010
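Preincubation: enzyme (10 nM) with compound, 15 min, RT. Reaction: substrate added to 50 nM final. Reads: 0 and 10 min. Analysis: normalized, Hill fit.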
POLH inh – qHTS for Inhibitors of Polymerase Eta; DNA polymerase eta (Homo sapiens), Q9Y253; recombinant Pol eta, fluorescent DNA replication assay; Potency, µM (doses to about 114 µM), hits mostly inhibitors; 390,000 compounds, 1.2% hits
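Fluorescent replication assay: 50 nM final substrate added after a 15 min room-temperature compound preincubation with 10 nM enzyme. Signal taken at 0 min and again at 10 min.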
L3MBTL1 inh – qHTS Assay for the Inhibitors of L3MBTL1; Lethal(3)malignant brain tumor-like protein 1 (Homo sapiens), Q9Y468; AlphaScreen L3MBTL1–H3K9me1 peptide binding; Potency, µM (titrated, usually from 57.1 µM), usual class: inhibitors; 230,000 compounds, 0.66% hits; also: nearly all actives have a fitted effect of over 60% in size
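AlphaScreen assay: L3MBTL1 (50 nM final) was preincubated 30 min at room temperature with biotinylated H3(1-15)K9me1 peptide (75 nM final), then 30 min with library compounds; streptavidin donor and nickel chelate acceptor beads (10 ug/mL final) added, 30 min dark.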
PGK validate – qHTS for inhibitors of Phosphogylcerate Kinase: Hit Validation Screen; shares compounds with POLK inh; TbPGK coupled GAPDH assay, Kinase-Glo luminescence; Potency, µM (top dose mostly 57.5 µM), most hits filed as inhibitors; 500 compounds, 79% hits; also: nearly all actives have a fitted effect of over 65% in size
Pol iota confirm – qHTS for Inhibitors of Polymerase Iota: Confirmatory Assay for Cherry-picked Compounds. Pol iota primer extension, TAMRA/BHQ fluorescence. AID 720496, 2013. Potency, µM, most hits filed as inhibitors. shares compounds with POLK inh. 1,500 compounds, 77% hits
A number is an active result; . = inactive; ? = inconclusive; / = no result shown; ! = not confirmed by another sample; [ ] = dose if it differs, or a comment. An excerpt weighted towards active compounds, which were near 2.4% of everything screened. Calls follow the shape of the dose curve; as a rule, active = well fitted curve in the direction sought with a large enough effect; inconclusive = small, poorly fitted or top-dose-only effect, or another doubt; inactive = no such curve, though single readings can be large; an effect the other way counts as inactive or inconclusive.

SMILES | POLK inh | Pol iota inh | POLB inh | POLH inh | L3MBTL1 inh | Pol iota confirm | others
COc1ccc(/C=N/NC(=O)c2nn(-c3ccc(Cl)cc3)c(=O)c3c(N)scc23)cc1 | . | ? | . | . | / | /
COc1cccc(C2C(C(=O)Nc3nc4ccccc4s3)=C(C)NC3=C2C(=O)CC(C)(C)C3)c1OC (configuration not stated) | . | . | . | . | . | /
c1ccc(-c2noc(-c3ccc4c(c3)OCO4)n2)nc1 | . | . | ? | . | . | / | PGK validate=5.8µM
N=C1C(c2nc(-c3cccc([N+](=O)[O-])c3)cs2)=C(O)CN1NC(=O)c1ccco1 | ? | 50.1µM | . | 50.1µM | . | ?
CN(Cc1ccc(F)cc1)S(=O)(=O)c1nnc(NC(=O)c2ccccc2Cl)s1 | . | . | . | . | / | /
COc1ccc(Cl)cc1NC(=O)C1CCCN(S(=O)(=O)c2ccc3c(c2)CCCC(=O)N3)C1 (configuration not stated) | . | . | . | . | / | /
Cc1cc(C)cc(NC(=O)CCCc2nc(-c3ccco3)no2)c1 | . | . | . | . | / | /
Cc1ccc(NC(=O)CN2C(=O)S/C(=C\c3ccccn3)C2=O)cc1C | . | . | . | . | / | /
COc1ccc(-n2nnc3c(=O)n(CC(=O)Nc4ccc5c(c4)OCCO5)cnc32)cc1OC | . | . | ? | 25.1µM | / | 67
O=C(NCCS(=O)(=O)N1CCN(c2ccccc2F)CC1)c1ccccc1C(F)(F)F | . | . | . | . | / | /
COc1cc(SC)ccc1C(=O)NNC(=O)c1cc(C)oc1C | . | . | / | . | . | / | PGK validate=13µM
CCC1CCc2c(sc(NC(=O)C3CC=CCC3C(=O)O)c2C#N)C1 (configuration not stated) | . | . | 79.4µM | ? | . | / | PGK validate=?
O=C(CCc1ccc(S(=O)(=O)N2CCOCC2)cc1)N/N=C/c1ccc(O)c(O)c1O | 8.91µM | 2.82µM | 12.6µM | ? | 14.1µM | ?
O=[N+]([O-])c1ccc2nc(SCc3cn4cc(Cl)ccc4n3)[nH]c2c1 | . | 28.2µM | 5.62µM | 50.1µM | . | ?
COc1cc(SC)ccc1C(=O)Nc1nc2ccccc2[nH]1 | . | . | . | . | / | / | PGK validate=3.26µM
CCOC(=O)c1c(SCC(=O)Nc2cc(Cl)cc(Cl)c2)nc(=O)[nH]c1C | . | . | . | . | / | /
Cc1ccc(N2C(=O)[C@@H]3[C@H](C2=O)C2c4ccccc4C=CN2[C@@H]3C(=O)c2ccco2)cc1 (some centres not stated) | . | ? | . | ? | . | /
Cc1ccccc1-c1cc2nc(-c3ccc([N+](=O)[O-])cc3)cc(=O)n2[nH]1 | . | . | . | . | . | /
O=C(O)c1ccc2c(c1)[C@@H]1C=CC[C@@H]1[C@H](c1ccccn1)N2 | 10µM | 3.55µM | / | 6.31µM | / | / | PGK validate=16.3µM
COc1ccc(N2CCN(c3nc4ccccc4n4c(C)nnc34)CC2)cc1 | . | . | . | . | / | /
O=C(O)Cc1c(Cl)ccc(Cl)c1Cl | . | / | / | / | / | /
O=C1Nc2ccccc2C1=Nc1ccc(S(=O)(=O)Nc2nccs2)cc1 | ? | 8.91µM | . | 20µM | . | / | PGK validate=18.3µM
O=C(Nc1ccc(N2CCOCC2)cc1N1CCOCC1)c1ccc([N+](=O)[O-])cc1 | . | . | . | ? | . | /
COc1ccc(-c2nc3ccccc3o2)cc1NC(=O)COc1ccc(C(C)(C)C)cc1 | . | . | . | . | / | /
CCN(CC)CCCNc1ccc2ncn3c4ccc(O)cc4c(=O)c1c23 | 79.4µM | ? | / | ? | / | 42.3
SMILES | POLK inh | Pol iota inh | POLB inh | POLH inh | L3MBTL1 inh | Pol iota confirm | others
COc1cccc(NC(=O)Cn2c(=O)n(CCCCC(=O)NCc3ccc4c(c3)OCO4)c(=O)c3ccccc32)c1 | . | . | . | . | / | /
CC(=O)c1ccc(-c2ccc(/C=C(/Sc3n[nH]c(C)n3)C(=O)O)o2)cc1 | ? | ? | ? | 39.8µM | ? | 47.4
COc1cc2c(ccc3cc(OC)c(OC)c(O)c32)cc1O | 7.94µM | ? | 1.41µM | 3.16µM | / | / | PGK validate=1.46µM
O=c1c(Cl)c(N2CCCCC2)cnn1-c1nc2ccccc2[nH]1 | . | . | . | . | . | /
CC[n+]1c(/C=C/c2c[nH]c3ccccc23)ccc2cc(C)ccc21 | 79.4µM | ? | 20µM | ? | ? | ?
O=C1CSC(=S)N1c1cccnc1 | . | ? | . | . | . | /
CN(C)c1ccc(N/C=C/C(=O)c2ccco2)cc1 | . | ? | ? | . | / | / | PGK validate=10.3µM
Cc1csc2c(=O)sc(NC(=O)c3cccs3)nc12 | . | ? | ? | ? | / | / | PGK validate=25.9µM
CCOc1ccc(C2CC(=O)c3c([nH]c(C(=O)OC)c3C)C2)cc1OC (configuration not stated) | . | . | ? | 15.8µM | / | ?
Cc1ccc2nc3[nH]c(=O)[nH]c(=O)c3c(N)c2c1 | . | . | / | . | / | ?
Clc1cccc(CNc2ncnc3nc[nH]c23)c1 | . | ? | / | / | / | /
CC(C)c1ccc(CNc2nc(-c3ccco3)nn2S(=O)(=O)c2ccc(F)cc2)cc1 | . | ? | . | . | / | /
Cc1cc(NC(=O)c2ccc(S(=O)(=O)N3CCOCC3)cc2)no1 | . | . | . | . | . | /
Oc1ccc(C2CNCCc3c2cc(O)c(O)c3Cl)cc1 (configuration not stated) | . | 14.1µM! | ? | ? | . | ?
CC1(C)SC2C(NC(=O)C(C(=O)O)c3ccccc3)C(=O)N2C1C(=O)O (configuration not stated) | . | / | / | / | / | /
Cc1ccc2oc(-c3ccc(C)c(NC(=O)C(C)(C)Oc4ccc(Cl)cc4)c3)nc2c1 | . | . | . | . | / | /
Cc1ccc(NC(=O)CN2C(=O)S/C(=C\c3ccc(-c4cccc(C(=O)O)c4C)o3)C2=O)cc1C | 89.1µM | 10µM | 10µM | 8.91µM | . | / | PGK validate=4.11µM
Cc1ccsc1/C=N/Nc1nc(=O)[nH]nc1C | . | . | . | . | / | / | PGK validate=18.3µM
N#Cc1c(-c2ccccc2)c(C#N)c2nc3ccccc3n2c1N | . | 15.8µM | . | . | . | ?
O=C(NNC(=O)c1cc2cc3ccccc3nc2s1)c1cccc(Cl)c1 | 79.4µM | ? | 1.41µM | ? | . | ?
COc1c(N2C[C@@H]3CCCN[C@H]3C2)c(F)cc2c(=O)c(C(=O)O)cn(C3CC3)c12 | . | / | / | / | / | /
O=S(=O)(O)CC(S)CS (configuration not stated) | .[19.4 µM] | / | / | / | / | /
Cc1cccc(NC(=O)CSc2nc(C3CC3)nc3ccccc23)c1 | . | 22.4µM | 22.4µM | 39.8µM | / | 67
